HPGD inh – qHTS Assay for Inhibitors of HPGD (15-Hydroxyprostaglandin Dehydrogenase); purified HPGD, NADH fluorescence kinetic, PGE2 substrate; Potency, µM, inactives show at the highest dose activity change, negative = inhibition, actives largely listed as inhibitors; actives 4.3% (n = 150,000); AID 894, 2007
Target sequence (P15428 whole entry, looked up): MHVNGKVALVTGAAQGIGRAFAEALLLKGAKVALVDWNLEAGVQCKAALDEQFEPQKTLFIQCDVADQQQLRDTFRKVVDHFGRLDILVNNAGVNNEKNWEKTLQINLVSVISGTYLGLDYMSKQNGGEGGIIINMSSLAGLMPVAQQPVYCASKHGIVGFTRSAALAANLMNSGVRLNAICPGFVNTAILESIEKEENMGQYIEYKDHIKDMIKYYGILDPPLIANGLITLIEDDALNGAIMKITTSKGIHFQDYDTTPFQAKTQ
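20 nM HPGD preincubated 15 min at room temperature with compound in 50 mM Tris-HCl pH 8, 0.01% Tween 20. Started with 1 mM NAD+ and 30 uM prostaglandin E2; NADH fluorescence (360/450 nm) read 5 times over 30-s intervals, last minus first.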
ALDH1A1 inh – qHTS Assay for Inhibitors of Aldehyde Dehydrogenase 1 (ALDH1A1). Aldehyde dehydrogenase 1A1 (Homo sapiens), P00352. Purified ALDH1A1, NADH fluorescence, propionaldehyde substrate. Potency, µM (series often up to 75.3 µM), for inactives: top-dose activity, negative = inhibition, usual class: inhibitors. actives 7.3% (n = 220,000). AID 1030, 2008;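 also: plate controls were no enzyme wells and a reference inhibitor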
Target sequence (P00352 whole entry, looked up): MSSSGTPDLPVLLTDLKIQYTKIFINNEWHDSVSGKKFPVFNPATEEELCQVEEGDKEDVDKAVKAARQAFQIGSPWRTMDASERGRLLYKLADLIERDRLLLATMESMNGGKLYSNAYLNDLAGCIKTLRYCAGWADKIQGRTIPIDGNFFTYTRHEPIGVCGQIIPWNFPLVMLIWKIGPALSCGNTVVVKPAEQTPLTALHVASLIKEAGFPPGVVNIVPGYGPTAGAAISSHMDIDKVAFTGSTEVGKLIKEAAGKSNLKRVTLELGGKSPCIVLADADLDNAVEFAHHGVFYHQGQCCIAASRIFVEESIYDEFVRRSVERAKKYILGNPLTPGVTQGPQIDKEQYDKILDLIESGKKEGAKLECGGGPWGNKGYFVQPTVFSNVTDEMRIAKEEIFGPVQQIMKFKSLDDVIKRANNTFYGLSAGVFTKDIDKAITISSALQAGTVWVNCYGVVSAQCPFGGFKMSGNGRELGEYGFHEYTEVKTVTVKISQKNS
KinaseGlo FLuc – Counterscreen for Luciferase (Kinase-Glo TM) Inhibition. Luciferin 4-monooxygenase (Photuris pensylvanica), Q27757. Kinase-Glo luciferase, ATP luminescence, 8 min. Potency, µM (titrated, usually from 38.3 µM), without a hit: at the highest dose activity change, negative = inhibition, usual class: inhibitors. actives 0.28% (n = 200,000); active = well fitted curve in the direction sought with a large enough effect; inconclusive = small, poorly fitted or top-dose-only effect, or another doubt; inactive = no such curve, though single readings can be large; an effect the other way counts as inactive or inconclusive; also: nearly all actives have a fitted effect of over 60% in size
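Compound is pinned into ATP-containing buffer (10 uM ATP, imidazole pH 7.2, 7 mM MgCl2). Kinase-Glo luciferase reagent is then added. Light output is recorded following an 8-min room-temperature incubation.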
IMPase Li inh – qHTS Assay for Identifying the Cell-Membrane Permeable IMPase Inhibitors: Potentiation with Lithium; AID 1457, 2008; Potency, µM (titrated, usually from 59.4 µM), without a hit: at the top dose activity, negative = IMPase inhibition, hits mostly inhibitors; CHO-M1 cells, IP1 TR-FRET (IP-One), carbachol + lithium; actives 0.35% (n = 210,000); active = well fitted curve in the direction sought with a large enough effect; inconclusive = small, poorly fitted or top-dose-only effect, or another doubt; inactive = no such curve, though single readings can be large; an effect the other way counts as inactive or inconclusive;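 also: IP1 builds up when IMPase is blocked and the TR-FRET signal falls; plate controls were basal vehicle for no effect and high inhibitor control for full effect; nearly all actives have a fitted effect of over 50% in size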
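CHO cells stably expressing M1 receptor (2000/well, cultured 16–30 h) treated 30 min at 37C with compound plus low lithium. Cytosolic IP1 by TR-FRET (665/620 ratio and 620 channel) after 10 min lysis; AC50 by Hill fit.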
Lamin A splicing – qHTS Assay for Modulators of Lamin A Splicing; Potency, µM (titrated, usually from 46.1 µM), inactives show top-dose ratio change, negative = inhibition, hits mostly inhibitors; HeLa LMNA splicing GFP/RFP minigene ratio, 48 h; actives 0.01% (n = 200,000); active = well fitted inhibition curve with a large enough effect in the signal ratio, with a control signal flat, not every such curve was filed as active; inconclusive = small, poorly fitted or top-dose-only effect, or effect the other way, or a change in a side signal; the % refers to the signal ratio
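S3 HeLa cells stably expressing lamin A-EGFP splicing minigene plus DsRed2, 600 cells/well, 48 h compound exposure at 37C. Laser-scanning cytometry; analysed as GFP (500-530 nm)/RFP (575-640 nm) total intensity ratio; 0.5% DMSO vehicle.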
* hit, by the source's call; ? = inconclusive; nt = not tested or not shown; [ ] = another dose, or the depositor's remark. An excerpt weighted towards active compounds, which were near 9% of everything screened. Unless noted, calls follow the shape of the dose curve; as a rule, active = well fitted inhibition curve with a large enough effect (not every such curve was filed as active); inconclusive = small, poorly fitted or top-dose-only effect, or another doubt; inactive = no such curve, though single readings can be large or run the other way. Unless noted, % is scaled to controls: 0 for no effect and ±100 for the full control effect; potency is read from the fitted curve at half-maximal effect.

SMILES | HPGD inh | ALDH1A1 inh | KinaseGlo FLuc | IMPase Li inh | Lamin A splicing
COc1ccc(NC(=O)CSc2nc3ccccc3c(=O)n2CCCN2CCCCC2)c(OC)c1 | -8% | 10µM* | 2% | 43%[38.3 µM] | -6%
O=C(N/N=C/c1ccc(N2CCOCC2)s1)c1ccccc1Br | nt | 14µM* | -2% | 15% | ?
Cc1ccc(-c2nc(-c3ccccn3)no2)cc1Cl | -19% | -5% | 11µM* | -10%[38.3 µM] | -1%
COc1cc2[nH]c(=S)n(Cc3cccs3)c(=O)c2cc1OC | nt | 1.1µM* | -1% | 0% | ?
CCOC(=O)c1sc(=S)n(-c2cc(OC)ccc2OC)c1N | 3.5µM* | 3.2µM* | 0% | 20%[38.3 µM] | -10%
CCCCCC1=C2CNC(CC(C)C)(C(=O)OC)C=C2C(C)C1=O (stereo not drawn) | -14% | ? | -2% | 0% | nt
C[C@H]1Cc2c(-c3ccccc3)nc3c(c2CO1)CN(C(=O)Nc1cccc(C#N)c1)CC3 | -2% | -8%[13.5 µM] | 0%[7.66 µM] | 10% | -4%[9.22 µM]
COc1ccc(Oc2nc(SC)nc3ccccc23)cc1 | -14% | ? | 5% | 10µM* | -7%
CCOC(=O)N1CCN(c2c(NCCc3ccc(OC)c(OC)c3)c(=O)c2=O)CC1 | -15% | ? | -4% | 4%[38.3 µM] | -4%
CC[n+]1c(/C=C/Nc2ccccc2)oc2ccc(OC)cc21 | nt | 7% | -4% | 16% | 49%[46 µM]
S=c1[nH]nc(COc2ccccc2)n1/N=C/c1cccs1 | 14µM* | -1% | 6% | -14% | -12%
COC(=O)c1cn[nH]c1NC(=S)Nc1ccc(Cl)c(Cl)c1 | -24% | ? | 0% | 12%[38.3 µM] | ?
O=C(c1cccc([N+](=O)[O-])c1)n1nc(-c2ccccc2)nc1NCc1ccccc1 | nt | -11% | nt | nt | -9%
Cc1ccc(S(=O)(=O)NCCCN2CCOCC2)cc1C | -7% | -10% | 1% | -11% | -8%
CN(C)CCCN1C(=O)c2cccc3c(Br)ccc(c23)C1=O | nt | 22µM* | 0% | -6% | ?
CCOC(=O)c1cc(NC(=O)CSCCO)ccc1Cl | -4% | 22µM* | 2% | 0%[38.3 µM] | 1%
COC(=O)Nc1ccc2ncn(C)c(=O)c2c1 | -14% | 6% | 14% | -16%[38.3 µM] | -9%
O=C(COC(=O)c1ccc(Br)o1)NC1CCCCC1 | nt | 0% | 6% | -1% | -7%[46 µM]
CCCCc1nc2c(c3c1C[C@H](C)OC3)CN(C(=O)N[C@@H](C)c1ccccc1)CC2 | -7% | 15%[13.5 µM] | 0%[7.66 µM] | -3% | 9%[9.22 µM]
COc1cccc(-n2ccnc2SCC(=O)Nc2cccc3ccccc23)c1 | nt | nt | nt | nt | -18%[46 µM]
CCOc1ccc(C(=S)NC2CCCCC2)cc1 | 14µM* | 8.9µM* | -5% | 21%[38.3 µM] | -3%
Cc1cc(C)c(/C=C/c2onc(C)c2S(=O)(=O)N2CCC(C(=O)NCc3ccco3)CC2)c(C)c1 | nt | nt | nt | nt | -2%[46 µM]
Cc1noc(C)c1S(=O)(=O)Nc1ccc(C(=O)N2CCCCC2)cc1 | 32µM* | -7% | 0% | 19%[38.3 µM] | 9%
O=C(CC(SCc1ccco1)c1ccc(O)cc1)c1cccs1 (stereo not drawn) | -13% | 13µM* | -2% | 9%[38.3 µM] | 9%
Cc1ccc(-n2ncc(C(=O)N3CCN(c4cc(Cl)ccc4C)CC3)c2C2CCN(C(=O)OC(C)(C)C)CC2)cc1 | nt | nt | nt | nt | -12%[46 µM]
SMILES | HPGD inh | ALDH1A1 inh | KinaseGlo FLuc | IMPase Li inh | Lamin A splicing
O=c1[nH]c(SCc2ccccc2F)nc2ccccc12 | nt | ? | -1% | 8% | 19%[46 µM]
COc1ccc(Cl)cc1S(=O)(=O)Nc1cccc(-c2ccc(N3CCOCC3)nn2)c1 | nt | nt | nt | nt | -12%[46 µM]
Cc1ccc(C(=O)NCc2ccccn2)cc1Cl | nt | -2% | 0% | 4% | -4%[46 µM]
CCOC(=O)CSc1nc(-c2ccccc2)nc2ccc(F)cc12 | -26% | ? | -5% | 10µM* | 1%
CC(=O)Nc1ccc(NC(=O)CN2C(=O)CN(C)C(=O)c3ccccc32)cc1 | nt | nt | nt | nt | 2%[46 µM]
CC1(C)CC(=O)c2c(nn(-c3ccccc3)c2-c2ccncc2)C1 | -11% | 14µM* | 2% | -5% | -9%
CCc1nc(CN2CCN(Cc3ccc(F)c(F)c3)C(CCO)C2)c(C)[nH]1 (stereo not drawn) | nt | -6% | -1% | 5% | 12%[46 µM]
CN(C)S(=O)(=O)c1cccc(-c2nn(-c3ccccc3)cc2/C=C2\SC(=S)NC2=O)c1 | 16µM* | 0% | -2% | 14% | ?
C=CCOc1ccc(CNc2nccs2)cc1OCC | -19% | ? | 0% | 4% | 1%
CCn1nnnc1SCC(=O)Nc1nc(-c2cccs2)cs1 | -18% | 3.2µM* | 0% | 15% | -10%
O=C(/C=C/c1ccccc1)c1ccccn1 | -13% | -3% | 14µM* | -4%[38.3 µM] | ?
Cc1ccc(/C=C2\C(=O)Nc3ccccc32)o1 | -23% | 7.9µM* | -2% | 3% | ?
COc1ccccc1N1CCN(C(CNC(=O)C2CCCCC2)c2cccnc2)CC1 (stereo not drawn) | 5% | 3% | -1% | 16%[38.3 µM] | ?
Cn1c(SCC(=O)Nc2ccccc2-c2ccccc2)nnc1-c1ccco1 | -18% | 8.9µM* | -4% | 9%[38.3 µM] | 1%
O=C(/C=C/c1ccco1)c1ccc(O)cc1 | nt | 15µM* | -10% | -4% | nt
O=C(CCNc1ccc(F)cc1)c1cccc([N+](=O)[O-])c1 | 4% | 0.22µM* | 10% | -3% | -19%
CCc1cc(C(=O)Cc2ccc(F)cc2)c(O)cc1O | -19% | -1% | 1% | -4% | ?
O=C(Nc1ccccn1)C(=O)N1CCCCC1 | -30% | 9% | 2% | 0% | 2%
Cc1nn(CCCC(=O)Nc2cccnc2Cl)c(C)c1[N+](=O)[O-] | nt | 4% | 4% | 8% | ?
O=C1CC(N2CCN(c3nc4ccccc4s3)CC2)C(=O)N1Cc1cccs1 (stereo not drawn) | -2% | 22µM* | 4% | 17%[38.3 µM] | ?
O=C(c1cc2cc([N+](=O)[O-])ccc2oc1=O)N1CCOCC1 | nt | 13µM* | -21% | 0% | ?
O=C(CC1(O)C(=O)Nc2cc(Cl)cc(Cl)c21)c1ccncc1 (stereo not drawn) | -12% | 13µM* | 4% | 9% | -15%
COc1ccc(C)cc1NC(=O)c1ccc2nc(Cc3ccccc3)oc2c1 | nt | nt | nt | nt | -22%[46 µM]
Cc1ccc(S(=O)(=O)n2nc(-c3ccc(Cl)cc3)nc2NCc2ccco2)cc1 | -24% | 3.5µM* | 2% | 39%[38.3 µM] | -8%

Compound activity as filed in PubChem BioAssay.
